Most compounds without a hit are left out; they make up all but 6.2% or so of the library.
HT1080-NT tox: qHTS for induction of synthetic lethality in tumor cells producing 2HG: qHTS for the HT-1080-NT fibrosarcoma cell line; Potency, µM (top dose mostly 46.1 µM), most hits filed as cytotoxic; 360,000 tested, 1.6% active; HT-1080-NT fibrosarcoma viability, CellTiter-Glo ATP luminescence, 48 h;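 further: NT is the 2HG producing partner of a matched IDH1 knockdown line; nearly all actives have a fitted effect of over 55% in size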
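Viability by CellTiter-Glo luminescence after 48 h compound exposure at 37C of HT-1080-NT cells (750/well, RPMI, 5% FBS). % activity scaled between DMSO wells and medium-only wells, then curve-fitted and categorized by curve class.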
ATXN2 expr inh: Primary qHTS for Inhibitors of ATXN expression. HEK-293 ATXN2-luciferase reporter, luminescence, 24 h. Potency, µM (doses to about 57 µM), actives largely listed as inhibitors. 360,000 tested, 0.72% active. AID 1745845, 2022; further: nearly all actives have a fitted effect of over 55% in size
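qHTS (up to 57 uM final) was run with 24 h compound exposure of reporter cells at 37 °C. Each well was multiplexed: SteadyGlo luminescence measured ATXN2-luciferase expression after a fluorogenic Gly-Phe-AFC viability readout (25 uM final).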
KB-V1 MDR tox: qHTS assay for MDR1-selective chemotherapeutics: Primary screen using the drug-selected MDR subline cells KB-V1. AID 1347076, 2019. 400,000 tested, 3.4% active. KB-V1 MDR cells viability, CellTiter-Glo, 72 h. Potency, µM (highest dose often 46.1 µM), actives largely listed as cytotoxic; further: nearly all actives have a fitted effect of over 60% in size
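Cytotoxicity toward P-gp-expressing KB-V1 cells was determined as loss of CellTiter-Glo luminescence after 72 h at 37 degrees C. Compounds were tested in quantitative HTS format across a concentration range, with curves fitted to normalized data.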
HT1080 IDH1KD tx: qHTS for induction of synthetic lethality in tumor cells producing 2HG: qHTS for the HT-1080-IDH1KD cell line; HT-1080 IDH1 knockdown viability, ATP luminescence, 48 h; Potency, µM (series often up to 46.1 µM), actives largely listed as cytotoxic; 360,000 tested, 2% active
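CellTiter-Glo luminescence after 48 h compound exposure at 37 degrees C of IDH1-knockdown HT-1080 cells in 5% FBS RPMI. %Activity scaled between DMSO wells and cell-free media wells, with curves fitted and assigned curve classes.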
KB-3-1 cytotox: qHTS assay for MDR1-selective chemotherapeutics: Primary screen using the parental adenocarcinoma cell KB-3-1. Potency, µM (titrated, usually from 46.1 µM), usual class: cytotoxic. 400,000 tested, 1.4% active. KB-3-1 viability, CellTiter-Glo ATP luminescence, 72 h; further: nearly all actives have a fitted effect of over 60% in size
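Luminescent ATP read-out (CellTiter-Glo) measures survival of drug-naive KB-3-1 cells after 72 h compound exposure at 37 °C. Titration series was screened from lowest to highest concentration, with DMSO vehicle plates as background controls.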
ATXN viability: Viability Counterscreen for Primary qHTS for Inhibitors of ATXN expression. 400,000 tested, 0.49% active. S2 cells (HEK-293 line with an ATXN2-luciferase reporter) viability, CellTiter-Fluor protease fluorescence, 24 h. Potency, µM (highest dose often 56.7 µM), usual class: cytotoxic; further: nearly all actives have a fitted effect of over 40% in size
Large screens that a line does not name were inactive; ! = repeats disagree. The call rests on the fitted dose curve; in most records, active means well fitted curve in the direction sought with a large enough effect; inconclusive means small, poorly fitted or top-dose-only effect, or another doubt; inactive means no such curve, though single readings can be large; an effect the other way counts as inactive or inconclusive.

Nn1c(-c2ccc(F)cc2)nc2ccccc2c1=O	none
COc1ccc(-c2ccnc(SCC(=O)c3ccc(Cl)cc3)n2)cc1	KB-V1 MDR tox inconclusive
COc1cccc(CN2CCN(C(=O)c3cc(-c4cccnc4)nc4ccc(C)cc34)CC2)c1	KB-V1 MDR tox 23µM
C(=N\n1cnnc1)/c1cn(Cc2ccccc2)c2ccccc12	KB-V1 MDR tox 15µM, HT1080 IDH1KD tx inconclusive
Cc1ccc(-n2ncc3c(NCc4ccc5c(c4)OCO5)ncnc32)c(C)c1	KB-V1 MDR tox 4.1µM, KB-3-1 cytotox inconclusive
CCn1c(/C=C/c2c(C)n(CC)c3ccccc23)nc2ccccc2c1=O	KB-V1 MDR tox 1.6µM, ATXN viability inconclusive
CCOc1ccc(CCNC(=O)C(O)c2ccccc2)cc1 (stereo unspecified)	none
CCCCCCn1c(N2CCN(c3ccccc3)CC2)nc2c1c(=O)[nH]c(=O)n2C	KB-V1 MDR tox inconclusive, HT1080 IDH1KD tx inconclusive, KB-3-1 cytotox inconclusive
Cc1ccc2nc(SCC(=O)Nc3ccccc3N3CCOCC3)c(C#N)cc2c1	HT1080-NT tox inconclusive, HT1080 IDH1KD tx inconclusive, KB-3-1 cytotox inconclusive
O=C(CSCC(=O)Nc1ccccc1)N/N=C/c1c(O)ccc2ccccc12	HT1080-NT tox 3.2µM, ATXN2 expr inh 3.2µM, KB-V1 MDR tox inconclusive, HT1080 IDH1KD tx 1.6µM, KB-3-1 cytotox inconclusive
COc1ccc(CC(=O)N2N=C(c3ccncc3)CC2(O)C(F)(F)F)cc1 (stereo unspecified)	HT1080-NT tox 15µM, KB-V1 MDR tox 5.2µM, HT1080 IDH1KD tx 9.2µM, ATXN viability inconclusive (no result: ATXN2 expr inh)
c1ccc(C[C@H]2CN=C(Nc3ccccc3)N2CC2CCC2)cc1	none
CC(Oc1ccccc1)C(=O)NNC(=O)c1ccccn1 (stereo unspecified)	ATXN2 expr inh inconclusive, KB-V1 MDR tox 4.6µM, HT1080 IDH1KD tx inconclusive, KB-3-1 cytotox inconclusive, ATXN viability inconclusive
CC1=CC(=O)N(c2cccc3c(N4C(=O)C=C(C)C4=O)cccc23)C1=O	HT1080 IDH1KD tx 26µM, KB-3-1 cytotox inconclusive
CC(C)(C)C(=O)Nc1ccccc1C(=O)Nc1cccnc1	none
Cc1ccccc1-c1nc(CN2CCC(C(=O)NCc3ccc(F)cc3)CC2)c(C)o1	ATXN viability inconclusive (no result: HT1080-NT tox, HT1080 IDH1KD tx)
COc1ccc(N(CC(=O)NC2CCCCCC2)S(=O)(=O)c2ccc(C)cc2)cc1OC	KB-V1 MDR tox inconclusive
CC(/C=C/c1ccccc1F)=N\NC(=O)c1cccc(F)c1	ATXN2 expr inh inconclusive, KB-V1 MDR tox 21µM, HT1080 IDH1KD tx inconclusive, KB-3-1 cytotox inconclusive, ATXN viability inconclusive
O=C(CN1CCOCC1)N/N=C/c1c(O)ccc2ccccc12	HT1080-NT tox inconclusive, ATXN2 expr inh 11µM, HT1080 IDH1KD tx inconclusive, KB-3-1 cytotox inconclusive, ATXN viability inconclusive
C[C@@H](NC(=O)c1coc(=O)c(Br)c1)c1ccccc1	HT1080-NT tox 9.2µM, ATXN2 expr inh inconclusive, KB-V1 MDR tox inconclusive, HT1080 IDH1KD tx 8.2µM, KB-3-1 cytotox 11.6µM, ATXN viability inconclusive
COc1ccc(Cc2c(-c3ccccc3)nc3ccc(Br)cn23)c(C)c1	HT1080-NT tox inconclusive, HT1080 IDH1KD tx inconclusive, KB-3-1 cytotox inconclusive, ATXN viability inconclusive
CCOc1ccc(/C=N/NC(=O)C(O)c2ccccc2)c(O)c1 (stereo unspecified)	HT1080-NT tox inconclusive, ATXN2 expr inh 32µM, HT1080 IDH1KD tx 12µM
COCCN(CC(=O)Nc1ccccc1C(F)(F)F)C(=O)/C=C/c1cc(Cl)c2c(c1)OCCO2	KB-V1 MDR tox 3.7µM
O=c1cc(-c2ccccc2)[nH]c2cc(Cl)ccc12	HT1080-NT tox 0.52µM, KB-V1 MDR tox inconclusive, HT1080 IDH1KD tx 0.58µM, KB-3-1 cytotox inconclusive, ATXN viability inconclusive
CCCCCc1cc(=O)oc2c(C(CCN3CCCC(C)C3)c3ccc(OC)cc3)c(OC)cc(OC)c12 (stereo unspecified)	ATXN2 expr inh inconclusive, KB-3-1 cytotox inconclusive (no result: ATXN viability)
CCn1c(SCC(=O)N2CCCCCC2)nc2ccccc2c1=O	KB-V1 MDR tox 9.2µM
CN1CCCc2ccccc21	none (no result: HT1080-NT tox, ATXN2 expr inh, HT1080 IDH1KD tx, ATXN viability)
